Measurements as given in PubChem BioAssay (NCI).
The panel holds about 83,000 compounds, 20% with a hit somewhere; the sample as a whole holds those more often.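 Results are percent growth after 48 hours of single-concentration exposure. 100 means growth as in untreated cells, lower positive values show inhibition; negative values down to -100 show cell death.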 A number with no mark means an inactive call. Activity calls are given as the source filed them. The calls were made as follows: active = growth percent below 10; inactive = the rest.

System: U251 CNS
Assay: NCI-60 one-dose screen, 48 h (100 = growth as untreated, 0 = no growth, -100 = all killed)
Conditions: 10 µM

| Structure (SMILES) | growth |
| --- | --- |
| O=C(O)c1ccccc1NCc1ccco1 | 103% |
| C/C(=C\c1cc(Cl)ccc1OCC(=O)O)[N+](=O)[O-] | 102% |
| CSC[C@H](NC(=O)COc1cccc2cnccc12)C(=O)NC(Cc1ccccc1)C(O)C(=O)N1CSC[C@H]1C(=O)NC(C)(C)C (stereo partly specified) | 102% |
| COC1=CC(=O)c2nc(Cl)ccc2C1=O | -42.5% (active) |
| CCOC(=O)CCCC(=O)OCC | 99.9% |
| N#Cc1ccc(NC(=O)Nc2cccc(C#N)c2)cc1 | 91.8% |
| CC(C)=C(NC(=O)c1ccccc1)C(=O)O | 114% |
| Cc1cc2nc(CC(=O)c3cccc([N+](=O)[O-])c3)c(=O)[nH]c2cc1C | 95.1% |
| COc1cc(C(=O)N/N=C/c2cccc([N+](=O)[O-])c2)cc(OC)c1OC | 55.6% |
| CN(C)C(C)(C)CC(C)(C)C | 107% |
| O=c1cc(-c2ccccc2)[nH]c2c1CCCC2 | 27.9% |
| CC1(c2ccccc2)NC(=O)NC1=O (stereo unspecified) | 113% |
| CCCNC(=O)c1ccc(S(N)(=O)=O)cc1 | 103% |
| COC(=O)c1[nH]c(=O)c(C#N)c(C(=O)OC)c1C(=O)c1ccccc1 | 96.8% |
| O=C(O)[C@@H]1[C@H]2C[C@H]3c4[nH]c5ccccc5c4CCN3C[C@@H]2CC[C@@H]1O | 114% |
| CCCCOC(OCCCC)c1ccccc1 | 109% |
| CC1(O)OC(COc2ccc(Cl)cc2)COC1O (stereo unspecified) | 100% |
| CC(C)=NNc1ccc([N+](=O)[O-])cc1[N+](=O)[O-] | 92.9% |

| Structure (SMILES) | growth |
| --- | --- |
| CC(=O)CC(=O)N(C)C | 100% |
| Nc1ccc(N=Nc2ccc(S(=O)(=O)O)cc2)c2ccccc12 | 98.9% |
| COc1cc(OC)c2ccc(=O)oc2c1 | 98.8% |
| c1ccc(Sc2ccccc2)cc1 | 94.5% |
| Cc1ccc(/C=C2\SC(=S)N(c3ccc(F)cc3)C2=O)o1 | 61% |
| COc1ccc2c(NCCCCCCCCNc3c4ccccc4nc4cc(OC)ccc34)c3ccccc3nc2c1 | -100% (active) |
| CC1C(=O)c2ccccc2CC1C(=O)O (stereo unspecified) | 97.1% |
| Cc1nc2ccccc2c2nnc(SCC(=O)N(Cc3ccccc3)c3ccccc3)n12 | 98% |
| CCCCC(O)c1ccccc1 (stereo unspecified) | 98.4% |
| O=S(=O)(O)c1ccc(O)c2ccccc12 | 107% |
| O=C1Cc2ccccc2C(=O)O1 | 104% |
| Nc1nc(OCc2ccccc2)c2[nH]cnc2n1 | 100% |
| Cc1c(C(=O)O)c(=O)n(-c2ccccc2)n1C | 115% |
| O=[N+]([O-])c1ccc(-c2noc(-c3cccs3)n2)cc1 | 86.5% |
| CC(=O)OCC1OC(OC2=C(CC=C(C)C)C(=O)c3ccccc3C2=O)C(OC(C)=O)C(OC(C)=O)C1OC(C)=O (stereo unspecified) | 8.23% (active) |
| CCCCC/C=N/Nc1nc(C)cc(=O)[nH]1 | 96.6% |
| [O-][N+](=Nc1cccc(Cl)c1)c1cccc(Cl)c1 | 84.1% |
| COc1ccc(-c2cc3c(nn2)-c2ccccc2C3=O)cc1 | -3.45% (active) |
